High-throughput results: PubChem BioAssay, National Center for Advancing Translational Sciences (NCATS)
D1 antagonist = Antagonist of Human D 1 Dopamine Receptor: qHTS; D(1A) dopamine receptor (Homo sapiens), P21728; HEK293 TREx D1 cells, calcium flux, dopamine EC80; hits give low values; activity change, negative = inhibition, % at 10 µM; 3.2% of 360,000 active; AID 504652, 2011; in the data active = activity change below about -30%
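Allosteric or orthosteric antagonism assessed as attenuation of the calcium response to EC80 dopamine, added 180 s after compound, in induced HEK293 Trex D1 cells loaded with no-wash calcium dye.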
DRD3 antagonist = qHTS of D3 Dopamine Receptor Antagonist: qHTS; 2.5% of 360,000 active; max response, negative = inhibition, %; D3R cells, DiscoveRx beta-arrestin luminescence, antagonist mode; hits give low values; D(3) dopamine receptor (Homo sapiens), P35462; in the data active = max response below about -50%; inconclusive = no clear call, values can overlap the other calls
Target sequence (P35462 whole entry, looked up): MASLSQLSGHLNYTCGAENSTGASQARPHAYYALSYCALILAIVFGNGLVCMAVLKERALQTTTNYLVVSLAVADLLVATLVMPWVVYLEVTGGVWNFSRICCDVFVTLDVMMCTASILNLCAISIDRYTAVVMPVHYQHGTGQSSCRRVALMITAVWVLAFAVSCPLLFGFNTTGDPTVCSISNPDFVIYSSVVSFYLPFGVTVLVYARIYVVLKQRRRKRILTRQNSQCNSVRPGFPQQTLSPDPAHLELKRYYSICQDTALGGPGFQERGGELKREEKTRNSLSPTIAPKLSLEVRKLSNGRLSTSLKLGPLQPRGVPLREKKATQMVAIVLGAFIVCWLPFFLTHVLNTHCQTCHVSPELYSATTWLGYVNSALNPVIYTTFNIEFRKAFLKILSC
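Cells plated overnight at 1500 cells/well, then exposed to library compounds with dopamine controls for 90 minutes at 37 degrees C. DiscoveRx reagent added for 30–60 minutes at room temperature; luminescence read, quantitative HTS format.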
D1 potentiator = Potentiators of Human D1 Dopamine Receptor: qHTS; D(1A) dopamine receptor (Homo sapiens), P21728; HEK293 TREx D1 cells, calcium flux, dopamine EC20 potentiation; potentiation, % at 10 µM; 0.036% of 360,000 active; AID 504651, 2011; in the data active = potentiation above about 30%
D1 agonist = Allosteric Agonists of the Human D1 Dopamine Receptor: qHTS | D(1A) dopamine receptor (Homo sapiens), P21728 | HEK293 T-REx D1 cells, calcium flux, agonist mode | activation, % at 2 µM | 1% of 360,000 active; in the data active = activation above about 30%
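Tetracycline-induced HEK293 TREx D1 cells, force-coupled to calcium signalling, were dye-loaded with a no-wash calcium kit. Compound was pin-added after a 10 s baseline. Fluorescence was read kinetically at 1 cycle/s for 180 s, with calcium rises flagged as agonism.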
DRD3 agonist = qHTS of D3 Dopamine Receptor Agonist: qHTS | AID 652048, 2013 | D(3) dopamine receptor (Homo sapiens), P35462 | max activation, % | 0.58% of 410,000 active | D3R DiscoveRx beta-arrestin cells, luminescence, 90 min; in the data active = max activation above about 30%
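Agonist-mode cell screen: cells plated at 1500/well and incubated overnight at 37 °C, then exposed to library compounds for 90 min at 37 °C. Detection reagent was added for 30–60 min at room temperature, and luminescence was read.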
Numbers stand for hits; – = inactive; ? = inconclusive; · = no result given. Sampled rows, rich in hits. Any-hit rate of the full collection: about 6%.

SMILES | D1 antagonist | DRD3 antagonist | D1 potentiator | D1 agonist | DRD3 agonist
CC(=O)Nc1ccc(NC(=O)CCCn2nc(C)c3sc4ccccc4c3c2=O)cc1 | – | · | – | – | –
OC(CSc1ccccc1)CN1CCN(c2ccc(Cl)cc2)CC1 (configuration not stated) | · | -86 | · | · | –
COC(=O)c1cc2sccc2n1CC(=O)Nc1cc(Cl)ccc1OC | – | · | – | – | –
CCCCNC(=O)CCCn1c(=O)c2ccccc2n(Cc2ccccc2C)c1=O | – | · | – | – | –
CCOC(=O)C1CCN(C2CCN(Cc3nc(-c4ccccc4)no3)CC2)CC1 | – | – | – | – | –
Cc1cc(=O)c(C(=O)O)cn1Nc1ccc(F)cc1 | – | ? | – | – | –
CCOc1ccc(S(=O)(=O)N2CCC(n3c(C)nc4cccnc43)CC2)cc1 | – | · | – | 34.4 | –
COC(=O)c1ccc(NS(=O)(=O)c2ccccc2)o1 | -33 | – | – | – | –
CCOC(=O)c1cccc(NC(=O)CN2C(=O)c3ccccc3Sc3ncccc32)c1 | – | · | – | – | –
CCc1ccc(NC(=O)CN(c2ccc(C)cc2)S(=O)(=O)c2cccs2)cc1 | – | · | – | – | –
CCCCC(=O)Nc1cc(-c2cn3cccnc3n2)ccc1C | – | · | – | – | –
CC(=O)c1ccc(NC(=O)C2CCC(CNS(=O)(=O)c3ccc4c(c3)CCCC(=O)N4)CC2)cc1 (configuration not stated) | – | · | – | – | –
COc1cc(OC)c2c(-c3ccccc3)cc(=O)oc2c1C(CC(=O)N1CCOCC1)c1ccc(N(C)C)cc1 (configuration not stated) | – | – | – | – | –
O=C(O)CNCC1COc2ccccc2O1 (configuration not stated) | – | – | – | – | –
CN(CCN1CCc2ccccc2C1)Cc1nc(-c2ccc3c(c2)OCO3)no1 | – | -70.3 | – | – | –
COc1ccc(CCNC(=O)C(=O)NN=C2CCCCCCC2)cc1OC | -74 | – | – | – | –
Cc1ccc(C)c(CSC2=NCCN2C(=O)Cc2ccc([N+](=O)[O-])cc2)c1 | – | -61 | – | – | –
CC(=O)c1ccc(NC(=O)c2cc(-c3ccc(C)s3)nc3ccccc23)cc1 | – | · | – | – | –
Fc1ccccc1NC(=S)NNc1ncc(C(F)(F)F)cc1Cl | – | – | – | – | –
COc1cc(C)ccc1OCCCCOc1ccccc1C(C)=O | -49 | – | – | – | –
COc1ccc(-n2nnnc2C(c2ccccc2OC(F)(F)F)N2CCN(C/C=C/c3ccccc3)CC2)cc1 (configuration not stated) | · | -96.1 | · | · | –
CCOc1ccc(Br)cc1/C=N/O | – | – | – | – | –
COc1ccc(CNC(=O)c2ccc3nc(CCc4ccccc4)oc3c2)c(OC)c1 | -42 | · | – | – | –
Oc1ccc(-c2c(-c3ccsc3)sc3ccccc23)cc1 | – | – | – | – | 36
Cc1ccc(C2CC(C(F)(F)F)n3nc(C(=O)Nc4c(C)n(C)n(-c5ccccc5)c4=O)cc3N2)cc1 (configuration not stated) | – | – | – | – | –
SMILES | D1 antagonist | DRD3 antagonist | D1 potentiator | D1 agonist | DRD3 agonist
Cc1ccc(Cn2c(SCc3ccc(C(=O)NC4CCCC4)cc3)nc3ccncc32)cc1 | -37 | · | – | – | –
Cc1ccccc1C(=O)NC1CC2CCCC(C1)N2Cc1ccc(Cl)cc1 (configuration not stated) | -73 | -97 | – | – | –
CCCC(=O)Nc1ccc2c(c1)nc(CN1CCCCC1)n2C | – | – | – | – | –
Cc1sc2ncn(CC(=O)Nc3ccc(C(C)C)cc3)c(=O)c2c1S(=O)(=O)N1CCN(c2ncccn2)CC1 | -60.8 | · | – | – | –
O=C(CCN1C(=O)/C(=C/c2cccs2)SC1=S)N1CCCCC1 | – | – | – | – | 33.6
CN(C)CCNS(=O)(=O)c1ccc(N2CCN(c3ccc(F)cc3)CC2)c([N+](=O)[O-])c1 | -49 | – | – | 59 | –
COc1cc(CNc2ccc3[nH]c(=O)[nH]c3c2)cc(Cl)c1OCc1ccc(F)cc1 | – | · | – | – | –
COC(=O)c1cc(=O)n(Cc2ccc(F)cc2)c(=Nc2ccccc2)s1 | – | – | – | – | –
Nc1[nH]nc2c1NN(c1ccc(Cl)cc1Cl)N2 | -38.3 | – | – | – | –
Cc1cccc(-c2nc3nc(C)cc(NCc4ccccc4Cl)n3n2)c1 | – | · | – | – | –
CCOc1cc(/C=C(\C#N)C(=O)Nc2ccc(C)cc2)ccc1OCc1cc(=O)n2nc(CC)sc2n1 | – | · | – | – | 48.0
O=C1CCC/C1=C\Nc1ccc(Cl)c([N+](=O)[O-])c1 | -39.6 | – | – | – | –
CC(=O)NC(c1cc(Cl)c2cccnc2c1O)C(C)C (configuration not stated) | – | · | – | – | ·
Cc1ccccc1NS(=O)(=O)c1ccc2[nH]cc(C(=O)NCCc3ccccc3)c(=O)c2c1 | – | · | – | – | –
O=C1CC(c2nc3ccccc3n2Cc2c(F)cccc2Cl)CN1c1cccc(C(F)(F)F)c1 (configuration not stated) | – | · | – | – | –
c1ccc2c(OCCCN3CCCCCC3)cccc2c1 | – | -60 | – | – | –
COc1cc2c(cc1OC)C1CC(=O)C(CC(C)C)CN1CC2 (configuration not stated) | – | – | – | – | –
Cc1cc(C)cc(NC(=O)C2CCN(S(=O)(=O)c3ccc4c(c3)oc(=O)n4C)CC2)c1 | -34 | · | – | – | –
CCc1nnc(NC(=O)c2nc(S(=O)(=O)Cc3ccccc3)ncc2Cl)s1 | – | – | – | – | –
O=[N+]([O-])c1ccccc1N/N=C/c1c[nH]c2ccccc12 | -71 | -52 | – | – | –
O=C(CCNC(=O)Cn1ccc2ccccc2c1=O)NCCN1CCN(c2cccc(Cl)c2)CC1 | – | -61 | – | – | –
CS(=O)(=O)c1ccc(C(=O)OCC(=O)Nc2cccnc2Cl)cc1[N+](=O)[O-] | · | -68 | · | · | –
CCc1ccc([C@@H]2CC=C(C(=O)O)[C@H](c3ccc(C(C)(C)C)cc3)N2S(=O)(=O)c2ccc(C)cc2)cc1 | · | – | · | · | 31.3
c1ccc(C[C@H]2CNCCN2CCc2cccc3ccccc23)cc1 | – | – | – | – | –
Cc1cccc(Cn2cc(S(=O)(=O)c3ccccc3)c(=O)c3cc(F)c(N4CCOCC4)cc32)c1 | – | · | – | – | –
SMILES | D1 antagonist | DRD3 antagonist | D1 potentiator | D1 agonist | DRD3 agonist
Cc1ccn2c(Nc3ccc4c(c3)OCO4)c(-c3ccccn3)nc2c1 | – | -54 | – | – | –
Cc1cc(C)c2c(=O)n(CC(=O)Nc3cccc(F)c3)sc2n1 | -32 | ? | – | – | –
Cc1cc(=O)c(C(=O)O)cn1Nc1ccc(Cl)cc1 | – | -53 | – | – | –
CCN(CC)CCNC(=O)c1cc2c(s1)-c1ccccc1SC2 | – | ? | – | – | –
COc1cccc(NC(=O)CN2C(=O)NC(C)(c3ccc(C)cc3)C2=O)c1 (configuration not stated) | – | – | – | 34 | –
CCOc1ccc(Sc2cc(C(=O)NCCc3ccc(OC)c(OC)c3)c3ccccc3n2)cc1 | – | · | – | – | –
COc1ccc(-c2csc(NC(C)=O)n2)cc1OC | – | – | – | – | –
